# Source: PubChem BioAssay AID588855 (National Center for Advancing Translational Sciences (NCATS), 2011)
# Hit rate of the full screen: of about 410,000 compounds, about 5,000 (1.2%) were called active. About 13% were inconclusive and are not listed. Calls come from the whole dose curve; as a rule, active = well fitted inhibition curve with a large enough effect; inconclusive = small, poorly fitted or top-dose-only effect; inactive = no such curve, though single readings can be large or run the other way. The list comes from a sample in which actives are over-represented; it also holds similar structures and randomly drawn compounds.
# Test: qHTS for Inhibitors of TGF-b; note: nearly all actives have a fitted effect of over 65% in size
# Details: HepG2 CAGA-GFP TGF-b/SMAD3 reporter, GFP fluorescence, 18 h, TGF-beta stimulated, 500 pg/mL final; series mostly up to 46.1 µM; activity, negative = inhibition: at the top concentration
# In short: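 HEPG2 CAGA-GFP cells (1000/well, DMEM with 1% FBS) were pre-incubated 2 h at 37 degrees C, given compound by pin tool, then stimulated with TGF-beta at 500 pg/mL final for 18 h before per-cell GFP fluorescence imaging.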
# % is set by controls: 0 for no effect and ±100 for the full control effect; potency is the fitted concentration of half-maximal effect.
Structure (SMILES),"activity, negative = inhibition",Potency
C=COC(=O)N1CCN(/[N+]([O-])=N/Oc2ccc([N+](=O)[O-])cc2[N+](=O)[O-])CC1,–,10 µM (active)
CC1=C(C(=O)N(C(C)C)C(C)C)CC(CC(=O)NCCCCc2ccccc2)C(=O)N1CCC1=CCCCC1 (stereo not drawn),–,12.6 µM (active)
COc1cc(CN(C(=O)c2ccccc2Br)c2ccccn2)cc(OC)c1OC,-7.28% (inactive),–
COc1ccccc1NC(=O)c1oc2ccccc2c1NC(=O)COc1ccccc1OC,6.75% (inactive),–
Cc1oc2c(F)c(F)c(F)c(F)c2c1S(=O)(=O)Nc1cccc(C(F)(F)F)c1,–,7.08 µM (active)
Cc1ccc(S(=O)(=O)Nc2ccc3c(c2)C(=O)N([C@H](C)CO)C[C@@H](C)[C@@H](CN(C)C(=O)Nc2cccc4ccccc24)O3)cc1,–,11.2 µM (active)
Cc1ccc(-n2nc(C)c3c(C)cc(=O)n(CC(=O)Nc4ccc(C(C)C)cc4)c32)cc1,-6.8% (inactive),–
CCN1CCN(c2ccc(/C=C/c3ccnc4ccccc34)cc2)CC1,-1.72% (inactive),–
Cc1nc(N=C(N)N)nc2c(C)cccc12,–,11.2 µM (active)
CCCC12CN3CC(CCC)(CN(C1)C3c1c[nH]c3ccc(OC)cc13)C2=O (stereo not drawn),3.08% (inactive),–
CC(C)c1ccc(NC(=O)CN(C)S(=O)(=O)c2ccc3c(c2)c(=O)n(C)c(=O)n3C)cc1,-16.7% (inactive),–
Cc1ccc(CCNC(=O)c2ccc(CS(=O)(=O)Cc3cccc(C)c3)o2)cc1,-36% (inactive),–
Cc1ccc2oc3c(c(=O)c2c1)C(c1ccc([N+](=O)[O-])cc1)N(CCCN1CCOCC1)C3=O (stereo not drawn),13.7% (inactive),–
Cc1cc(C)cc(NC(=O)CSc2oc(-c3ccccc3)nc2S(=O)(=O)c2ccc(Cl)cc2)c1,4.95% (inactive),–
CSc1ncc(C(=O)NCc2ccccc2Cl)c(C(F)(F)F)n1,-10.3% (inactive),–
Cc1ccc(C)c(NC(CC(=O)c2ccccc2)C(=O)OCC(=O)c2cccs2)c1 (stereo not drawn),-23.2% (inactive),–
CC1=C(C(=O)N2CCOCC2)CC(CC(=O)NCCN2CCOCC2)C(=O)N1CCC1=CCCCC1 (stereo not drawn),7.65% (inactive),–
Cc1ccccc1CNC(=O)C(=O)NCC(c1cccs1)S(=O)(=O)c1cccs1 (stereo not drawn),4.69% (inactive),–
Cc1cc(C)nc(S/C=C/C(=O)c2ccccc2)n1,–,3.16 µM (active)
COc1cccc(-c2n[nH]c3c2C(c2cccc(O)c2)N(C)C3=O)c1 (stereo not drawn),-2.1% (inactive),–

Structure (SMILES),"activity, negative = inhibition",Potency
COc1cccc(CN2CCc3nc(SCC(=O)Nc4ccccc4)[nH]c(=O)c3C2)c1,0.442% (inactive),–
CNC(=O)C[C@H]1C(=O)N(c2ccc(OC)cc2)C[C@@H]1Cc1ccccc1,-0.75% (inactive),–
O=C(N/N=C\c1cccnc1)c1cc(-c2ccccc2)nc2c(Cl)cccc12,0% (inactive),–
CCN1CCc2nc3sc(C(=O)Nc4ccccc4OC(F)(F)F)c(N)c3cc2C1,44.2% (inactive),–
O=C(NNc1ccccc1Cl)C(O)(c1cccc(C(F)(F)F)c1)c1cccc(C(F)(F)F)c1,–,15.8 µM (active)
O=C(Nc1cc(C(F)(F)F)ccc1Cl)c1ccc2c(c1)CCN2S(=O)(=O)c1ccccc1,-3.22% (inactive),–
Cc1cccc(C)c1NC(=O)N1CC(C)OC(C)C1 (stereo not drawn),0% (inactive),–
O=C(NCc1ccccc1)c1ccc2c(c1)nc1n2CCCCC1,-14.4% (inactive),–
COC(=O)c1cccc(Cn2nnc3sc4c(c3c2=O)CCC(C(C)(C)C)C4)c1 (stereo not drawn),2.33% (inactive),–
COc1cccc2sc(N(CCCN(C)C)C(=O)C(c3ccccc3)c3ccccc3)nc12,–,12.6 µM (active)
Cc1cccc2sc(N(CCCN(C)C)C(=O)CCS(=O)(=O)c3ccccc3)nc12,–,3.16 µM (active)
CN(C(=O)CCN1C(=O)/C(=C/c2ccccc2F)SC1=S)C1CCS(=O)(=O)C1 (stereo not drawn),-10.2% (inactive),–
Cc1cccc(N(C)C(=O)CS(=O)(=O)c2cccc3nsnc23)c1,-0.304% (inactive),–
Cc1cccc(NC(=O)Cn2cc(S(=O)(=O)Cc3ccccc3Cl)c3ccccc32)c1,0% (inactive),–
COC(=O)c1ccc2nc(C3CCCCC3)c(Cc3cccc(F)c3)n2c1,-24.9% (inactive),–
CC(=O)c1ccc(NC(=O)CSc2c(C(C)C)cnc3c2c(=O)n(C)c(=O)n3C)cc1,-24.6% (inactive),–
CCOC(=O)c1c(C)oc2ccc(N(C(=O)c3ccncc3)S(=O)(=O)c3ccc(CC)cc3)cc12,–,12.6 µM (active)
CCCCNC(=O)C1CCCN(c2nnc(C)c3c(C)n(-c4ccc(Cl)cc4)nc23)C1 (stereo not drawn),-36.1% (inactive),–
Cc1ccc(CN2CCc3nc(N4CCN(C)CC4)ncc3C2)cc1,-2.9% (inactive),–
Fc1ccc(C(Nc2ccc(Cl)c(C(F)(F)F)c2)c2nnc(-c3ccccc3)o2)cc1 (stereo not drawn),–,10 µM (active)

Structure (SMILES),"activity, negative = inhibition",Potency
COc1ccc(OC)c(NC(=O)/C=C/c2ccc(C)o2)c1,39.7% (inactive),–
CCn1cc(C(=O)NCCc2ccccc2)c(=O)c2cc(S(=O)(=O)N3CCCCCC3)ccc21,-16.6% (inactive),–
Cc1ccc(C(=O)NC23CC4CC(CC(C4)C2)C3)c(Cl)c1,1.93% (inactive),–
Cc1cc(C)cc(OC(C)C(=O)Nc2nc3c(s2)CCCC3)c1 (stereo not drawn),-11% (inactive),–
Cc1cc(NC(=O)CC(C)C)cc(-c2nc3ncccc3o2)c1O,15.4% (inactive),–
Brc1cccc[n+]1Cc1cccc(C[n+]2ccccc2Br)c1,1.8% (inactive),–
CCOc1ccc(CNC(=O)CCc2c(C)nn(-c3ccc(N4CCCCC4)nn3)c2C)cc1,-29.5% (inactive),–
C[N+]1(CC(=O)c2cccs2)CCOCC1,13.9% (inactive),–
Cc1noc(C)c1S(=O)(=O)Nc1cc(C(F)(F)F)ccc1N1CCOCC1,-7.13% (inactive),–
Cc1cccc(CN2CCN(C3CN(Cc4ccccc4)S(=O)(=O)C3)CC2)c1 (stereo not drawn),-23.2% (inactive),–
Cc1c(CCO)sc[n+]1CC(=O)c1ccc2ccccc2c1,-5.47% (inactive),–
COc1ccc(Nc2ncc(C(=O)Nc3cc(C)ccc3OC)c3ccccc23)cc1,-2.57% (inactive),–
COC(=O)c1ccc(-c2nc3cc(NC(C)=O)ccc3o2)cc1,1.43% (inactive),–
Cc1ccc(S(=O)(=O)n2nc(C)c(S(=O)(=O)N3CCCCCC3)c2C)cc1,11% (inactive),–
COc1ccc(C(C(=O)NC2CCCCC2)N(C(=O)CCl)c2ccccc2Cl)cc1 (stereo not drawn),5.59% (inactive),–
O=C(CSc1cccc2cccnc12)N/N=C/c1cccnc1,–,4.47 µM (active)
CC1=C(c2ccc(Cl)cc2)S(=O)(=O)N=C1N1CCN(c2cc(C)ccc2C)CC1,26.8% (inactive),–
O=C1c2ccccc2C(=O)N1c1ccc(S(=O)(=O)N2CCOCC2)c2ccccc12,3.68% (inactive),–
